# Active and inactive are the calls of the source. Unless noted, how the calls were made is not given here.
# Experiments:
# [1] = compound effects on lung adenocarcinoma cell viability – A549, calcein-AM fluorescence, 48 h, basal, profiling panel (AID 1162); conditions: higher = more signal; further: test concentration not given here
# [2] = compound effects on differentiated 3T3-L1 adipocyte viability – cell-based, 3T3-L1 adipocytes, calcein-AM fluorescence, 48 h, basal, profiling panel (AID 1163); conditions: 3T3-L1 adipocytes viability, higher = more signal; further: test concentration not given here
# [3] = compound effects on hepatocellular carcinoma cell viability – HepG2, calcein-AM fluorescence, 48 h, basal, profiling panel (AID 1164); conditions: higher = more signal; further: test concentration not given here
# [4] = compound effects on multiple myeloma cell viability – MM1S, calcein-AM fluorescence, 48 h, basal, profiling panel (AID 1165); conditions: higher = more signal; further: test concentration not given here
# [5] = calcein-AM signal in unstimulated myeloma cells – cell-based, calcein-AM fluorescence, 48 h, PK04 Diversity Set, profiling panel (AID 1166); conditions: RPMI8226 myeloma viability, higher = more signal;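 further: cells grown under basal conditions without added stimulus; test concentration not given here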
# [6] = JC-1 mitochondrial signal, unstimulated HepG2 cells – cell-based, JC-1 fluorescence, 24 h, 100 nL compound, profiling panel (AID 1167); conditions: HepG2 mitochondrial potential, higher = more signal; further: test concentration not given here
# [7] = JC-1 mitochondrial signal, unstimulated adipocytes – cell-based, JC-1 fluorescence, 3T3-L1 adipocytes, 24 h, 100 nL compound, profiling panel (AID 1168); conditions: JC-1 mitochondrial fluorescence, higher = more signal, called active from +8 up or from −8 down; further: test concentration not given here
# [8] = JC-1 mitochondrial signal, unstimulated myeloma cells – cell-based, JC-1 fluorescence, RPMI8226, 24 h, 100 nL compound, profiling panel (AID 1169); conditions: JC-1 mitochondrial potential fluorescence, higher = more signal; further: test concentration not given here
# [9] = JC-1 mitochondrial signal, unstimulated MM1S myeloma – cell-based, JC-1 fluorescence, 24 h, 100 nL compound, profiling panel (AID 1170); conditions: MM1S mitochondrial potential, higher = more signal; further: test concentration not given here
# [10] = resazurin metabolic signal in A549 cells – cell-based, resazurin fluorescence, 24 h, PK04 Diversity Set, profiling panel (AID 1171); conditions: A549 viability, higher = more signal, called active from +8 up or from −8 down; further: test concentration not given here
# [11] = resazurin metabolic signal in HepG2 cells – cell-based, resazurin fluorescence, 24 h, PK04 Diversity Set, profiling panel (AID 1172); conditions: HepG2 viability, higher = more signal; further: test concentration not given here
# [12] = budding yeast growth changes without added modifier – OD600, strain BY4716, 24 h, basal condition, primary screen (AID 1173); conditions: S. cerevisiae BY4716 growth, OD600, 24 h; higher = more signal, called active from +8 up or from −8 down
# [13] = viability profiling in MM1S myeloma cells – cell-based, resazurin fluorescence, basal, 24 h, PK04 Diversity Set, profiling panel (AID 1174); conditions: higher = more signal, called active from +8 up or from −8 down; further: test concentration not given here
# [14] = target: Dihydroorotate dehydrogenase (quinone), mitochondrial (Plasmodium falciparum (isolate 3D7)) (UniProt Q08210); experiment: inhibition of P. falciparum DHODH – biochemical, C-terminal His tag, absorbance 600 nm, primary screen (AID 1175); conditions: PfDHODH enzyme, DCIP absorbance 600 nm; higher = more signal, called active from +8 up or from −8 down;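 further: recombinant parasite enzyme with a five histidine tag at its C terminus; test concentration not given here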
# Chain of Dihydroorotate dehydrogenase (quinone), mitochondrial (Plasmodium falciparum (isolate 3D7)) (Q08210 whole entry, looked up): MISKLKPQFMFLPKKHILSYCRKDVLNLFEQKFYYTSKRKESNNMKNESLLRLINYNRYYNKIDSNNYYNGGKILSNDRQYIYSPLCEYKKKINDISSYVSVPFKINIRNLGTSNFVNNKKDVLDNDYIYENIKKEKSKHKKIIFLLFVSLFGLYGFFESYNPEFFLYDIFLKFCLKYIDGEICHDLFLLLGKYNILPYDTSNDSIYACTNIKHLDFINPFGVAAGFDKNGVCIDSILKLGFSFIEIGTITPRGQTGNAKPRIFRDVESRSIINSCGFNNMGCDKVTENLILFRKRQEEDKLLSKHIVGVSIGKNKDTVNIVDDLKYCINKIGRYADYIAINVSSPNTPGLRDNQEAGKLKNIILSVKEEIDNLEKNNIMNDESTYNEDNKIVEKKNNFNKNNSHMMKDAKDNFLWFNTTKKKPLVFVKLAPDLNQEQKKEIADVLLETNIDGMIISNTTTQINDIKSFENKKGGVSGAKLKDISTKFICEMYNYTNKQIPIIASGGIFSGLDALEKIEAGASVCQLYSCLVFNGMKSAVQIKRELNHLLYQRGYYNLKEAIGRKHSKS
# [15] = inhibition of PAO1 biofilm formation – strain PAO1, LB-PBS medium, absorbance 600 nm, primary screen (AID 1176); further: test concentration not given here; conditions: P. aeruginosa PAO1 growth/biofilm, A600, 12 h; higher = more signal
# [16] = growth modulation of vineyard yeast isolate – strain RM11-1a, OD600, basal, 24 h, primary screen (AID 1177);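 further: cultures grown under basal conditions with no added stressor; test concentration not given here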; conditions: S. cerevisiae RM11-1a growth, OD600, 24 h; higher = more signal, called active from +8 up or from −8 down
# [17] = growth of efflux-deficient E. coli DRC39 – strain DRC39, OD650, 24 h, E. coli filamentation inducers, primary screen (AID 1178);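 further: growth measured as culture turbidity by optical density at 650 nm; test concentration not given here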; conditions: E. coli DRC39 acrAB, higher = more signal, called active from +8 up or from −8 down
# [18] = growth of efflux-deficient E. coli DRC39 – strain DRC39, OD650, 48 h, E. coli filamentation inducers, primary screen (AID 1179);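 further: screen aims at cell division blockers that make cells filament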; conditions: E. coli DRC39 delta-acrAB growth, higher = more signal, called active from +8 up or from −8 down
# [19] = viability profiling in RPMI8226 myeloma cells – cell-based, resazurin fluorescence, basal, 24 h, PK04 Diversity Set, profiling panel (AID 1180); conditions: higher = more signal;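 further: RPMI8826 multiple myeloma cell line at 5000 cells per well; test concentration not given here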
# [20] = target: E3 ubiquitin-protein ligase XIAP (Homo sapiens) (UniProt P98170); experiment: small molecules binding XIAP protein – biophysical, small-molecule microarray, fluorescence 635 nm, primary screen (AID 1181); conditions: higher = more signal;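 further: score merges 667 nm emission and signal to noise over triplicate slides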
# Chain of E3 ubiquitin-protein ligase XIAP (Homo sapiens) (P98170 whole entry, looked up): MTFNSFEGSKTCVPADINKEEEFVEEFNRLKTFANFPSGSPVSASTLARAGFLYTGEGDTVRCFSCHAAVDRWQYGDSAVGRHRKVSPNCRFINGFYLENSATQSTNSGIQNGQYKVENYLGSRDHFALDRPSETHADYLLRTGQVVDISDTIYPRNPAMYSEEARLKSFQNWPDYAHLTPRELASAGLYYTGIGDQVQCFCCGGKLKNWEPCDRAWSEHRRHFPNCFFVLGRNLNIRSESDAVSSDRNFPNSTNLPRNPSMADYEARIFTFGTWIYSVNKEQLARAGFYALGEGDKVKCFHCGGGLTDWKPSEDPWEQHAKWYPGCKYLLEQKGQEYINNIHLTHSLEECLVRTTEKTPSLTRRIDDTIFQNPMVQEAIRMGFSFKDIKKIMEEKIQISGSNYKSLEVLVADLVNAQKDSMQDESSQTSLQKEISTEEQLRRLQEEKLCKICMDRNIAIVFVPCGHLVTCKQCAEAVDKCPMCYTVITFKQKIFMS
SMILES,z-score [1],z-score [2],z-score [3],z-score [4],z-score [5],z-score [6],z-score [7],z-score [8],z-score [9],z-score [10],z-score [11],z-score [12],z-score [13],composite z-score [14],z-score [15],z-score [16],z-score [17],z-score [18],z-score [19],composite z-score [20]
O=C(CS)NCCCCCNC(=O)[C@@H]1C[C@@H]2C(=O)N3CCC[C@H]3C(=O)N2[C@@H]1c1cccc(OCCO)c1,-0.174,0.195,0.451,-0.304,-0.799,0.266,0.0369 (inactive),-0.00798,0.305,-0.61 (inactive),-0.514,0.196 (inactive),-0.374 (inactive),-1.8 (inactive),0.711 (inactive),0.119 (inactive),-0.277 (inactive),-0.141 (inactive),-0.664,0.122
COCCOC(=O)N1C(=O)[C@@]2(c3cc(C#CC4=CCCCC4)ccc31)[C@H](c1ccccc1OCCO)N1[C@H](c3ccccc3)[C@H](c3ccccc3)OC(=O)[C@H]1[C@@H]2C(=O)Nc1nc2ccccc2s1,-0.0438,0.764,0.416,-2.34,-3.43,-2.68,0.745 (inactive),-0.759,-1.08,-0.0954 (inactive),0.322,0.357 (inactive),-0.774 (inactive),-0.291 (inactive),1.63 (inactive),1.12 (inactive),-0.736 (inactive),-0.3 (inactive),-0.765,0.0304
O=C1NC(=O)C2C1C=CC(C(O)c1ccco1)N2Nc1ccccn1 (stereo not given),-0.291,-0.0855,-0.125,-0.0456,-0.529,-1.33,-0.688 (inactive),0.127,-0.154,-0.974 (inactive),-1.32,0.461 (inactive),-1.68 (inactive),0.257 (inactive),0.956 (inactive),0.254 (inactive),-0.457 (inactive),-0.21 (inactive),-1.09,-0.0342
COC(=O)C(CC#Cc1ccc2c(c1)[C@]1(C(=O)N2)[C@H](C(=O)N2CCN(c3ncccn3)CC2)[C@H]2C(=O)O[C@H](c3ccccc3)[C@H](c3ccccc3)N2[C@@H]1c1ccc(OCCO)cc1)C(=O)OC,-0.0572,-0.609,1.09,0.607,0.363,-0.612,0.895 (inactive),-0.933,-1.44,-0.178 (inactive),-0.589,1.78 (inactive),-1.45 (inactive),-8.4 (active),3.59 (inactive),3.84 (inactive),0.475 (inactive),1.05 (inactive),-0.126,-0.039
